Screen size: about 220,000 compounds; about 2,400 (1.1%) were called active.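 Rule for the calls: active = inhibition above the campaign mean plus 3 SD over all tested compounds (cut at about 24% in these data); inactive = the rest.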 Shown is part of a subset that was picked to be rich in actives.

The nature of the assay: reduced viability of JAK2V617F-dependent Ba/F3 cells, primary screen, JAK2V617F inhibitor project, cell-based, Ba/F3 EpoR-JAK2V617F, luminescence (AID 1446).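 Note: cytokine-independent growth of Ba/F3 cells driven by EpoR plus mutant JAK2; 0% = DMSO-treated cells and 100% = JAK inhibitor I control.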 As to conditions: ATP luminescence, at 5.6 µM, stronger effect = higher value.
Regarding `COc1cc2c(cc1OC)CN(C(=O)c1cc(=O)c3ccccc3o1)CC2`, the inhibition was 15.9% (inactive).
To `CCOC(=O)c1ccccc1NS(=O)(=O)c1ccc(OC)cc1` belongs -0.82% (inactive).
To `O=[N+]([O-])c1ccc2nc(-c3ccccn3)[nH]c2c1` belongs 2.31% (inactive); to `C=CCNc1scc(-c2ccccc2)[n+]1CC=C`, -1.89% (inactive); to `COc1ccc(C)cc1Nc1nc(-c2c(C)[nH]c3ccccc23)cs1`, -2.69% (inactive).
With `COc1ccccc1/C=N\Nc1cc(C)nc(-n2nc(C)cc2C)n1` the figure was -2.19% (inactive); with `CC(NC(=O)c1cccc2ccccc12)c1ccc2c(c1)CCCC2` (stereo unspecified), 64.5% (active); with `O=C(CCCn1c(=O)c2sccc2n(CC(=O)NCC2CCCO2)c1=O)NCc1ccco1` (stereo unspecified), -0.32% (inactive).
For `CCN(CC)c1ccc(NC(=O)c2ccc(Cl)nc2)cc1`, the inhibition was 81.4% (active).
For the molecule `CC(C)CN1CCNC(=O)C1CC(=O)N(C)CC1CCOCC1` (stereo unspecified), the inhibition is -1.14% (inactive).
Regarding `O=[N+]([O-])c1cccc(Nc2c3ccccc3nc3ccccc23)c1`, the inhibition is -2.83% (inactive).
With `C/C(CC(=O)NC(C)(C)C)=N\NC(=O)c1ccco1` the figure was -1.54% (inactive); with `Nc1ccc2nn(-c3ccc(Cl)cc3)nc2c1`, -0.91% (inactive).
Consider `COc1ccccc1N=Cc1c(O)c2ccccc2oc1=O`, for which the inhibition is 5.52% (inactive).
To `COc1ccc(Nc2cc(=O)n(-c3ccccc3)c3c2c(=O)n(C)c(=O)n3C)cc1` belongs 0.16% (inactive); to `CCOC(=O)C1CCN(c2ncnc3c2oc2ccc(Br)cc23)CC1`, 0.71% (inactive); to `O=C(NCC1CCCO1)c1ccccc1-c1nc(-c2ccccc2Cl)no1` (stereo unspecified), 4.19% (inactive).
With `COc1ccc(Cc2nnc(N/N=C/c3ccccc3O)[nH]c2=O)cc1OC` the figure was 24.2% (active); with `CC(C)(C)c1ccc(CCC2OCC(CN3CCOCC3)O2)cc1` (stereo unspecified), 0.42% (inactive); with `Cc1ccc2c(c1)C1CN(C)CCC1N2S(=O)(=O)c1ccc(Oc2ccc([N+](=O)[O-])cc2)cc1` (stereo unspecified), -5.1% (inactive).
To `Cc1ccc(CNC(=O)C2CC(c3ccccc3[N+](=O)[O-])=NO2)o1` (stereo unspecified) belongs -5.08% (inactive); to `COc1ccc(CN(C)C(C)C(=O)NC2CCCc3ccccc32)cc1` (stereo unspecified), 3.02% (inactive); to `O=C(CCN1CCCCC1)N=Nc1c(O)[nH]c2ccccc12`, 1.24% (inactive).
Regarding `COc1ccc2nc(SCc3ccccc3)nc(C)c2c1`, the inhibition was 2.96% (inactive).
With `CC(C)NC(=S)N1CCN(C(c2ccccc2)c2ccccc2)CC1` the figure was 1.76% (inactive); with `CCCCCCc1cc2cc(-c3nnc(-c4cccc(OC)c4)o3)c(=O)oc2cc1O`, -1.07% (inactive); with `CCCc1nc2ccccc2c(=O)n1NC(=O)c1c(O)c2ccccc2[nH]c1=O`, 6.3% (inactive).
With `O=C(c1cn(-c2ccccc2)nc1-c1cc2ccccc2oc1=O)N1CCOCC1` the figure was -0.6% (inactive); with `COc1ccc2nc(Nc3nc4ccc(NC(C)=O)cc4s3)sc2c1`, -4.43% (inactive); with `CSCC(=O)N1CCCC(C(=O)c2cc(F)ccc2F)C1` (stereo unspecified), 67.6% (active).
With `COc1ccc(-c2csc(NC3OC(=O)c4ccccc43)n2)cc1` (stereo unspecified), the inhibition was 11.9% (inactive).
To `CCOP(=O)(OCC)C(Nc1cccc(C)c1)c1ccc(F)cc1` (stereo unspecified) belongs -3.26% (inactive); to `O=C(COC(=O)c1ccc(O)cc1)Nc1nccs1`, 0.51% (inactive); to `COc1ccc(C(=O)NN(C)c2nc(-c3ccccc3)cc(C)c2S(C)(=O)=O)cc1`, 2.15% (inactive).
To `COc1ccc(OCC(=O)NNC(=O)c2cccc(C)c2)cc1` belongs -0.28% (inactive); to `CN(Cc1nc2ccc(F)cc2[nH]1)Cc1nc(CC2CC2)no1`, -1.61% (inactive); to `Oc1ccc2ccccc2c1C=Nc1ccccc1`, 0.08% (inactive).
To `O=C(NC(=O)c1ccccc1N1CCCCC1)Nc1ccc(Br)cc1` belongs 0.79% (inactive).
For `CC1CCCCN1S(=O)(=O)c1ccc(C(=O)Nc2nnc(-c3cccs3)o2)cc1` (stereo unspecified), the inhibition is 36.5% (active).
With `C/C(=N/NC(=O)CN1CCN(S(=O)(=O)c2ccc(Br)cc2)CC1)c1ccncc1` the figure was -1.23% (inactive); with `Cc1cccc(-[n+]2c(-c3cccc(Br)c3)[nH]c3nc4ccccc4nc32)c1`, -1.46% (inactive).
With `CCN(CC)C(=O)CN(c1cccc([N+](=O)[O-])c1)S(=O)(=O)c1ccccc1` the figure was 0.82% (inactive); with `CN(C(=O)CSc1nnc(-c2n[nH]c3ccccc23)o1)c1ccccc1`, 2.55% (inactive).
To `CCOC(=O)c1ccc(NC(=O)Cn2cnc3cc(C)c(C)cc32)cc1` belongs 47.2% (active); to `COCCCNC(=O)C1CCN(c2ccc(N3CCOCC3)nn2)CC1`, -2.04% (inactive).
Take `CCOC(=O)NC(=O)/C(C#N)=C\c1ccccc1`: the inhibition is 1.65% (inactive).
As for `C[n+]1ccc(/C=C/c2c[nH]c3ccccc23)cc1`, the inhibition was 88.5% (active).
On to `COc1cc(OC)nc(S(C)(=O)=O)n1`, for which the inhibition was -3.65% (inactive).
To `CC(C)CNC(=O)COC(=O)/C=C/c1ccco1` belongs -3.59% (inactive).
For the molecule `Cc1ccc(S(=O)(=O)C2(S(=O)(=O)c3ccc(C)cc3)CCCC2)cc1`, the inhibition is 30.1% (active).
To `COc1ccc(C(=O)NC(Cc2ccc(OC(=O)c3ccc(OC)cc3)cc2)C(=O)O)cc1` (stereo unspecified) belongs -2.6% (inactive).
On to `CC(C)CC(COCc1ccc(Cl)cc1)N1CCN(C(=O)c2ccc(C(F)(F)F)cc2)CCC1=O` (stereo unspecified), for which the inhibition was -1.84% (inactive).
For `CC1=C/C(=N\OS(=O)(=O)c2ccccc2)C=CC1=O`, the inhibition is 40.6% (active).
To `O=C(CN1CCN(S(=O)(=O)c2ccc(Br)cc2)CC1)Nc1ccccc1C(=O)c1ccccc1` belongs -3.02% (inactive); to `CC1(C)C2CC=C(/C=N/NC(=O)C3CC3)C1C2` (stereo unspecified), -1.08% (inactive); to `Cc1cccc(NC(=S)NC(=O)c2ccc(Br)o2)c1`, 1.21% (inactive).
For the molecule `CC(=O)Nc1nc2ccccc2n1Cc1ccc(C)cc1`, the inhibition is -2.63% (inactive).
To `COc1ccc(Cn2c(-c3ccc(Cl)cc3)c[n+]3ccccc23)cc1` belongs 88.9% (active).
To `O=C1/C(=C\c2ccsc2)NC(=S)N1c1ccccc1` belongs -2.32% (inactive); to `Cc1ccc(NC(=S)N(Cc2ccco2)C(C)c2cccs2)cc1` (stereo unspecified), 3.37% (inactive).
Regarding `CCOC(=O)C(=Cc1ccccc1OC)C(=O)OCC`, the inhibition was -2.52% (inactive).

By inhibition is commonly meant the drop in the measured response relative to a control, in per cent.
